Data published in PubChem BioAssay (NCI).
About 79,000 compounds went through this panel and 15% of them were active in at least one assay; those are over-represented in the sample as a whole. Active and inactive are the calls of the source. Rule as the data show it: active = growth inhibition above about 70%; inactive = the rest.

Key:
[1] = NCI Yeast Anticancer Drug Screen. Data for the rad52 strain (AID 147);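 also: 0% = growth of vehicle-treated control cultures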; settings: S. cerevisiae rad52 mutant growth inhibition, stronger effect = higher value
Method in brief: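 Growth of repair-deficient yeast cells was compared between compound-treated and vehicle-treated cultures to give percent inhibition.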

[2] = NCI Yeast Anticancer Drug Screen. Data for the rad50EPP+ strain (AID 151);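 also: 0% = growth of vehicle-treated control cultures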; settings: S. cerevisiae rad50 mutant strain, stronger effect = higher value
Method in brief: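 Measured: growth inhibition of rad50EPP+ yeast. Reference: vehicle-treated controls. Screen uses strains with defined genetic alterations in DNA damage repair or cell cycle control.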

[3] = NCI Yeast Anticancer Drug Screen. Data for the rad50 strain (AID 155);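 also: 0% = growth of vehicle-only cultures of the same strain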; settings: S. cerevisiae rad50 strain growth inhibition, stronger effect = higher value
Method in brief: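 Vehicle-treated cultures provide the reference for the growth inhibition reported for compound-exposed, repair-deficient yeast.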

[4] = NCI Yeast Anticancer Drug Screen. Data for the mec2-1 strain (AID 157); settings: S. cerevisiae mec2-1 strain, stronger effect = higher value
Method in brief: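 Compounds were applied to mec2-1 yeast cells. Their growth was then compared with that of vehicle-treated cultures to give growth inhibition.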

[5] = NCI Yeast Anticancer Drug Screen. Data for the rad14 strain (AID 159);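 also: 0% = growth of vehicle-treated control cultures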; settings: S. cerevisiae rad14 strain growth inhibition, stronger effect = higher value
Method in brief: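 Inhibition of growth is reported for a repair-deficient yeast mutant following compound treatment, calculated relative to cultures that received vehicle.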

[6] = NCI Yeast Anticancer Drug Screen. Data for the sgs1 mgt1 strain (AID 161);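 also: 0% = growth of cultures given vehicle only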; settings: S. cerevisiae sgs1 mgt1 strain, stronger effect = higher value
Method in brief: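 Compounds are added to genetically altered yeast, and growth is compared with cultures given vehicle alone to give percent inhibition.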

[7] = NCI Yeast Anticancer Drug Screen. Data for the CLN2oe strain (AID 163);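 also: 0% = growth of vehicle-only control cultures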; settings: S. cerevisiae CLN2oe strain, stronger effect = higher value
Method in brief: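 Cells of an engineered yeast line with disturbed cell-cycle regulation are treated with compound. Inhibition of growth is then calculated relative to the vehicle-treated reference.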

[8] = NCI Yeast Anticancer Drug Screen. Data for the cln2 rad14 strain (AID 165);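 also: 0% = growth equal to vehicle treated cultures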; settings: S. cerevisiae cln2 rad14 strain, stronger effect = higher value
Method in brief: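 Strain: cln2 rad14 yeast, altered in cell cycle control and DNA damage repair. Read-out: growth inhibition vs vehicle.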

[9] = NCI Yeast Anticancer Drug Screen. Data for the bub3 strain (AID 167); settings: S. cerevisiae bub3 mutant strain, stronger effect = higher value
Method in brief: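 Mutant yeast screening strain plus compound; vehicle-treated cultures serve as the 0% inhibition reference.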

[10] = NCI Yeast Anticancer Drug Screen. Data for the wt2 strain (AID 169); settings: S. cerevisiae wt2 strain growth inhibition, stronger effect = higher value
Method in brief: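 Growth of compound-treated yeast is measured and expressed as inhibition relative to vehicle-only controls.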

[11] = NCI Yeast Anticancer Drug Screen. Data for the mlh1 strain (AID 171);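 also: 0% = growth of vehicle-treated control cultures of the same strain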; settings: S. cerevisiae mlh1 strain growth inhibition, stronger effect = higher value
Method in brief: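 Test agents were incubated with yeast bearing a defined DNA damage repair or cell cycle control alteration; values are growth inhibition normalised to vehicle-treated cultures.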

[12] = NCI Yeast Anticancer Drug Screen. Data for the sgs1 strain (AID 173);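 also: 0% = growth of vehicle-only control cultures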; settings: S. cerevisiae sgs1 mutant, stronger effect = higher value
Method in brief: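 Strain with an altered DNA repair or cell cycle pathway exposed to compound. Growth then measured. Value = inhibition versus vehicle control.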

[13] = NCI Yeast Anticancer Drug Screen. Data for the mlh1 rad18 strain (AID 175); settings: S. cerevisiae mlh1 rad18 strain growth inhibition, stronger effect = higher value
Method in brief: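 A repair-deficient yeast strain is exposed to test compound, and growth is scored relative to vehicle-treated controls.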

[14] = NCI Yeast Anticancer Drug Screen. Data for the rad18 strain (AID 177); settings: S. cerevisiae rad18 mutant growth inhibition, stronger effect = higher value
Method in brief: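 DNA-repair-defective yeast; compound treatment; growth inhibition scored against vehicle.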

[15] = NCI Yeast Anticancer Drug Screen. Data for the wt1 strain (AID 149);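 also: 0% = growth of vehicle-treated wt1 cultures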; settings: S. cerevisiae wt1 strain (SPY 50644) growth inhibition, stronger effect = higher value
Method in brief: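 Each compound is tested on wt1 yeast and the loss of growth versus vehicle gives the inhibition value.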

[16] = at 5.0 µM (retest, dose inferred, filed as 0.5)
[17] = at 50.0 µM (retest, dose inferred, filed as 5.0)

Measured: growth inhibition

CC[C@]1(O)CC(OC2CC(N(C)C)C(O)C(C)O2)c2c(cc3c(c2O)C(=O)c2c(O)cccc2C3=O)[C@@H]1C(=O)OC (stereo partly specified)
inactive: [1]; at 1.2 µM 31% | [2]; at 1.2 µM 6% | [2]; at 3.7 µM 12% | [2]; at 11.0 µM 40% | [3]; at 1.2 µM 33% | [3]; [16] 50% | [4]; at 1.2 µM -16% | [4]; at 3.7 µM -14% | [4]; [16] 4% | [4]; at 11.0 µM 7% | [5]; at 1.2 µM -12% | [5]; at 3.7 µM -18% | [5]; at 11.0 µM 0% | [6]; [16] 36% | [7]; at 1.2 µM -37% | [7]; at 3.7 µM -6% | [7]; at 11.0 µM 12% | [8]; [16] 15% | [9]; at 1.2 µM 33% | [9]; at 3.7 µM 32% | [9]; [16] 21% | [9]; at 11.0 µM 36% | [10]; at 1.2 µM -6% | [10]; at 3.7 µM -6% | [10]; at 11.0 µM 41% | [11]; at 1.2 µM -4% | [11]; at 3.7 µM 6% | [11]; at 11.0 µM 9% | [12]; at 1.2 µM -8% | [12]; at 3.7 µM -2% | [12]; at 11.0 µM 14% | [13]; [16] 22% | [14]; at 1.2 µM 6% | [14]; at 3.7 µM -9% | [14]; at 11.0 µM 2%
active: [1]; at 3.7 µM 77% | [1]; at 11.0 µM 86% | [1]; at 33.0 µM 94% | [1]; at 100.0 µM 96% | [2]; at 33.0 µM 70% | [2]; at 100.0 µM 89% | [3]; at 3.7 µM 75% | [3]; at 11.0 µM 87% | [3]; at 33.0 µM 96% | [3]; [17] 95% | [3]; at 50.0 µM 91.6% | [3]; at 100.0 µM 97% | [4]; at 33.0 µM 79% | [4]; [17] 95% | [4]; at 50.0 µM 93% | [4]; at 100.0 µM 95% | [5]; at 33.0 µM 81% | [5]; at 100.0 µM 96% | [6]; [17] 96% | [6]; at 50.0 µM 93% | [7]; at 33.0 µM 89% | [7]; at 100.0 µM 95% | [8]; [17] 92% | [8]; at 50.0 µM 90.4% | [9]; at 33.0 µM 93% | [9]; [17] 97% | [9]; at 50.0 µM 92% | [9]; at 100.0 µM 98% | [10]; at 33.0 µM 95% | [10]; at 100.0 µM 97% | [11]; at 33.0 µM 90% | [11]; at 100.0 µM 96% | [12]; at 33.0 µM 92% | [12]; at 100.0 µM 96% | [13]; [17] 95% | [13]; at 50.0 µM 91% | [14]; at 33.0 µM 95% | [14]; at 100.0 µM 97%

O=c1c2ccccc2[se]n1-c1cccnc1
inactive: [15]; at 1.2 µM -5% | [15]; at 3.7 µM -6% | [15]; at 11.0 µM 21% | [15]; at 33.0 µM 29% | [15]; at 100.0 µM 56% | [2]; at 1.2 µM 67% | [3]; at 1.2 µM -6% | [3]; at 3.7 µM 27% | [3]; [16] 8% | [3]; at 11.0 µM 65% | [3]; [17] 64% | [3]; at 50.0 µM 23.1% | [4]; at 1.2 µM -18% | [4]; at 3.7 µM 20% | [4]; [16] -20% | [4]; [17] 55% | [4]; at 50.0 µM -6.2% | [5]; at 1.2 µM -28% | [5]; at 3.7 µM 2% | [5]; at 11.0 µM 38% | [6]; [16] 58% | [6]; [17] 21% | [6]; at 50.0 µM 7.85% | [7]; at 1.2 µM 24% | [7]; at 3.7 µM 21% | [7]; at 11.0 µM 58% | [8]; [16] 9% | [8]; [17] 40% | [8]; at 50.0 µM 15.5% | [9]; at 1.2 µM 8% | [9]; at 3.7 µM 14% | [9]; [16] -28% | [9]; [17] 38% | [9]; at 50.0 µM -6.15% | [10]; at 1.2 µM 18% | [10]; at 3.7 µM 18% | [10]; at 11.0 µM 25% | [10]; at 33.0 µM 42% | [10]; at 100.0 µM 60% | [11]; at 1.2 µM 36% | [11]; at 3.7 µM 51% | [12]; at 1.2 µM 23% | [12]; at 3.7 µM 19% | [13]; [16] -14% | [13]; at 50.0 µM 43.9% | [14]; at 1.2 µM 12% | [14]; at 3.7 µM -26% | [14]; at 11.0 µM 3% | [14]; at 33.0 µM 42% | [14]; at 100.0 µM 58%
active: [2]; at 3.7 µM 94% | [2]; at 11.0 µM 98% | [2]; at 33.0 µM 98% | [2]; at 100.0 µM 87% | [3]; at 33.0 µM 92% | [3]; at 100.0 µM 90% | [4]; at 11.0 µM 77% | [4]; at 33.0 µM 98% | [4]; at 100.0 µM 94% | [5]; at 33.0 µM 89% | [5]; at 100.0 µM 84% | [7]; at 33.0 µM 84% | [7]; at 100.0 µM 83% | [9]; at 11.0 µM 81% | [9]; at 33.0 µM 98% | [9]; at 100.0 µM 91% | [11]; at 11.0 µM 98% | [11]; at 33.0 µM 99% | [11]; at 100.0 µM 93% | [12]; at 11.0 µM 80% | [12]; at 33.0 µM 96% | [12]; at 100.0 µM 82% | [13]; [17] 89%
